This is a sample that favours compounds with a hit; in the whole collection about 2.4% have one here.
POLH inh: qHTS for Inhibitors of Polymerase Eta | DNA polymerase eta (Homo sapiens), Q9Y253 | recombinant Pol eta, fluorescent DNA replication assay | Potency, µM (doses to about 114 µM), inactives show top-dose activity change, negative = inhibition, usual class: inhibitors | hit rate 1.2% among 390,000 | AID 588591, 2011; also: % is scaled to controls: 0 for no effect and ±100 for the full control effect
Target sequence (Q9Y253 whole entry, looked up): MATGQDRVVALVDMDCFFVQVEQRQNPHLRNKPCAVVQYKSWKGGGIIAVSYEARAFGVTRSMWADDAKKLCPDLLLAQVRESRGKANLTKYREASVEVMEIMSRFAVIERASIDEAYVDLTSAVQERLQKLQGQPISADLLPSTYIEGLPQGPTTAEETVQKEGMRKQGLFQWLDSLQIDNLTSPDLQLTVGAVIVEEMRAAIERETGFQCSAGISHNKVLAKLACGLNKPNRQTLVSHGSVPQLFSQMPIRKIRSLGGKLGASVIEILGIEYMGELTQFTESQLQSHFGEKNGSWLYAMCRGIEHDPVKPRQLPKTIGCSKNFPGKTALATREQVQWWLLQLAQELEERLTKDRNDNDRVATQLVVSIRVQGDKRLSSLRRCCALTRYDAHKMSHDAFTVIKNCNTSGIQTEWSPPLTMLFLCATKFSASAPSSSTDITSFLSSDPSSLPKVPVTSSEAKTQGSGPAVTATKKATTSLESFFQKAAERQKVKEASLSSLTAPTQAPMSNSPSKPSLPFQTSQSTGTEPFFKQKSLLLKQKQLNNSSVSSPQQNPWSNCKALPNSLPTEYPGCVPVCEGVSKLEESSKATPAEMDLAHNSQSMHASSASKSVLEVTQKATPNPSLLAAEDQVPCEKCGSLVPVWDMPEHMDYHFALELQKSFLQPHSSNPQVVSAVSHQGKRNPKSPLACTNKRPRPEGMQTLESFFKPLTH
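Pol eta (10 nM) was preincubated with compounds for 15 min at room temperature, after which fluorescent replication substrate (50 nM final) was added to start the reaction. Fluorescence was read kinetically at 0 and 10 min.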
POLB inh: qHTS Assay for Inhibitors of DNA Polymerase Beta. Pol beta primer extension/strand displacement, fluorescence kinetic. Potency, µM (titrated, usually from 114 µM), inactives show at the top dose activity change, negative = inhibition, actives largely listed as inhibitors. hit rate 1.3% among 340,000. AID 485314, 2010; also: % is scaled to controls: 0 for no effect and ±100 for the full control effect
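Enzyme-only controls used 10 nM Pol beta; buffer lacking enzyme served as negative control. Compound preincubated 15 min, then 50 nM substrate added; 0 and 10 min reads at room temperature.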
FEN1 inh: qHTS Assay for the Inhibitors of Human Flap endonuclease 1 (FEN1); P39748; Recombinant FEN1 flap cleavage, fluorescence, 15 min; hit rate 0.35% among 390,000; Potency, µM (highest dose often 114 µM), for the others: at the highest dose activity change, negative = inhibition, usual class: inhibitors; also: % is scaled to controls: 0 for no effect and ±100 for the full control effect; nearly all actives have a fitted effect of over 65% in size
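Enzyme 10 nM, 15 min RT preincubation with compound; start with substrate 50 nM final; reads at 0 and 15 min; qHTS titration, four-parameter Hill fit.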
Pol kappa inh: qHTS for Inhibitors of Polymerase Kappa; DNA polymerase kappa (Homo sapiens), Q9UBT6; purified Pol kappa, fluorescent DNA synthesis assay, 10 min; Potency, µM (series often up to 107 µM), inactives show top-dose activity, negative = inhibition, hits mostly inhibitors; hit rate 0.53% among 400,000; AID 588579, 2011; also: % is scaled to controls: 0 for no effect and ±100 for the full control effect
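Activity was followed as the change in fluorescence between reads at 0 and 10 min after starting the reaction with 50 nM substrate. Beforehand, 10 nM polymerase had been preincubated with compound for 15 min at room temperature.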
WRN helicase inh: qHTS for Inhibitors of WRN Helicase; Bifunctional 3'-5' exonuclease/ATP-dependent helicase WRN (Homo sapiens), Q14191; WRN helicase unwinding, fluorescent forked duplex, kinetic; Potency, µM (doses to about 114 µM), for the others: at the highest dose activity change, negative = inhibition, most hits filed as inhibitors; hit rate 0.46% among 360,000; AID 651768, 2012; also: % is scaled to controls: 0 for no effect and ±100 for the full control effect; nearly all actives have a fitted effect of over 55% in size
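WRN at 20 nM final preincubated with compound 15 min at room temperature; reaction started with 100 nM fluorophore/quencher forked duplex oligonucleotide and 2 mM ATP final. Unwinding followed kinetically by red fluorescence (ex 525, em 598 nm).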
Pol iota inh: qHTS for Inhibitors of Polymerase Iota | AID 588590, 2011 | hit rate 1% among 390,000 | DNA polymerase iota (Homo sapiens), Q9UNA4 | Pol iota fluorescent replication assay, 10 min | Potency, µM (titrated, usually from 115 µM), inactives show at the highest dose activity, negative = inhibition, usual class: inhibitors
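Fluorescent replication assay read twice, at 0 min and 10 min after adding 50 nM (final) substrate. Enzyme (10 nM) and compounds were first incubated 15 min at room temperature; enzyme-free buffer wells were negative controls.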
TbPGK inh: qHTS for inhibitors of Phosphogylcerate Kinase: Hit Validation Screen; Potency, µM (top dose mostly 57.5 µM), inactives show at the highest dose activity change, negative = inhibition, usual class: inhibitors; AID 686980, 2013; TbPGK coupled GAPDH assay, Kinase-Glo luminescence; hit rate 79% among 500; shares compounds with Pol kappa inh; also: % is scaled to controls: 0 for no effect and ±100 for the full control effect; nearly all actives have a fitted effect of over 65% in size
POLI cherry-pick: qHTS for Inhibitors of Polymerase Iota: Confirmatory Assay for Cherry-picked Compounds; Pol iota primer extension, TAMRA/BHQ fluorescence; Potency, µM, most hits filed as inhibitors; hit rate 77% among 1,500; shares compounds with Pol kappa inh
An asterisk follows results filed as active; ? = inconclusive; · = not tested or not shown; [ ] = another dose, or the depositor's remark. Calls follow the shape of the dose curve; as a rule, active = well fitted curve in the direction sought with a large enough effect; inconclusive = small, poorly fitted or top-dose-only effect, or another doubt; inactive = no such curve, though single readings can be large; an effect the other way counts as inactive or inconclusive. Potency is read from the fitted curve at half-maximal effect.

SMILES	POLH inh	POLB inh	FEN1 inh	Pol kappa inh	WRN helicase inh	Pol iota inh	TbPGK inh	others
Cc1cccc(C)c1NC(=O)CN(C)C(=O)c1cccc(-n2cccc2)c1	10µM*	·	-20.8%	?	70.8µM*	8.91µM*	·	POLI cherry-pick=?
Cc1ccc(-c2nc(-c3ccccn3)no2)cc1	-7.2%	10.2%	-7.9%	-5.8%	-1.1%	6.7%	14.6µM*
Cc1nc(-c2ccccc2)sc1-c1ccc(SCC(=O)Nc2cccc(C(F)(F)F)c2)nn1	4.4%	13.8%	-4.5%	-4.1%	·	5.4%	·
O=C(COc1ccc(Cl)cc1Cl)Nc1ccccn1	0.6%	1.7%	-1.9%	-6.4%	3.8%	-12.6%[58.9 µM]	18.3µM*
Cn1cc(-c2cc3n(n2)CCC(=O)N3CCCC(=O)NCc2ccc(Cl)cc2)c2ccccc21	-1.0%	16.8%	-12.3%	2.9%[60.1 µM]	·	-22.3%	·
CC(=O)Nc1cccc(C(=O)NCc2ccc3c(c2)CCN3C(C)=O)c1	-1.9%	2.4%	-2.9%	6.9%[60.1 µM]	·	16.2%	·
NC(C(=O)O)c1nn[nH]n1 (centres undefined)	·	·	-0.2%	-10.5%	·	-19.6%	·
O=C(COC(=O)/C=C/c1ccco1)Nc1cc(S(=O)(=O)N2CCOCC2)ccc1Cl	?	·	12.5%	?	-1.6%[11.6 µM]	50.1µM*	?
Cc1ccc(NC2=C/C(=N/S(=O)(=O)c3cccs3)c3ccccc3C2=O)cc1	?	-12.9%	-0.4%	-4.1%	2.9%	?	·
Cc1csc(N=Nc2ccc(N(C)C)cc2)[n+]1[O-]	?	·	·	·	-31.9%	·	13µM*
O=C(CN1C(=O)/C(=C\c2ccco2)SC1=S)Nc1ccc(O)cc1C(=O)O	8.91µM*	0.398µM*	-5.7%	-5.6%	50.1µM*	?	25.9µM*
CCC1=Nc2cc(C(=O)NC(C)c3ccccc3)ccc2Sc2ccc(Cl)cc21 (centres undefined)	-14.3%	-21.7%	-1.5%	0.0%	·	10.4%	·
Cc1ccc(CN(Cc2cccn2-c2nnc(N3CCCC3=O)s2)C(=O)Nc2cc(C)cc(C)c2)cc1	-14.0%	1.4%	13.3%	3.4%	·	5.4%	·
CC(C)(C)n1ncc2c(=O)n(Cc3ccc(F)cc3F)cnc21	·	·	-19.0%	-0.7%	·	-19.6%	·
Cc1ccc(-n2nc3ccc(NC(=O)C(C)C)cc3n2)cc1	4.1%	9.5%	11.9%	-4.4%[60.1 µM]	-4.2%	9.3%	·
S=c1nc(-c2ccc(Cl)cc2)[nH][nH]1	-5.8%	2.0%	3.7%	-0.1%	-17.7%	23.7%	·
O=C(/C=C/c1ccc([N+](=O)[O-])cc1)Oc1ccc(/C=N/NC(=O)c2ccncc2)cc1	?	-1.6%	?	22.4µM*	-13.1%[11.6 µM]	79.4µM*	·	POLI cherry-pick=?
Cc1nc2sc(-c3ccccc3)cc2c(=O)n1N	0.2%	10.9%	7.1%	-13.7%	-11.3%	-10.0%	16.3µM*
Cc1ccc(NC(=O)Cn2c(O)c(N=NC(=O)c3cc([N+](=O)[O-])ccc3O)c3ccccc32)cc1	·	-18.5%	·	·	·	·	·
CN(c1ccc(Cl)cc1)c1cc(=O)n(C)c2ccccc12	-10.1%	-28.9%	?	-7.5%	-1.3%	5.8%	·
COc1ccc(-c2nc3cnc(Nc4cccc(OC)c4)nc3n(C[C@H]3CCCO3)c2=O)cc1	·	·	·	-8.9%[60.1 µM]	·	·	·
Cc1[nH]cnc1C(=O)N/N=C/c1c(Cl)cccc1Cl	-7.4%	4.6%	-11.6%	4.3%	9.4%	15.7%	11.6µM*
Cc1occc1C(=O)NCCc1ccc(Cl)cc1	-4.6%	5.5%	4.0%	-4.0%	4.1%	5.0%[58.9 µM]	·
O=C(c1cccc(F)c1)N1CCC2(CCCN(Cc3nccs3)C2)CC1	·	·	·	7.7%[60.1 µM]	·	·	·
Cc1ccc(C(=O)O/N=C(\N)c2ccccn2)c(Cl)c1	-0.4%	17.4%	19.1%	-6.3%	-2.2%	6.5%	18.3µM*
SMILES	POLH inh	POLB inh	FEN1 inh	Pol kappa inh	WRN helicase inh	Pol iota inh	TbPGK inh	others
O=C(O)C=Cc1ccc(Cn2ccnc2)cc1	·	·	·	-11.4%[19.4 µM]	·	·	·
CCOC(=O)N1CCN(/[N+]([O-])=N/Oc2ccc(C(F)(F)F)cc2[N+](=O)[O-])CC1	·	·	3.9%	3.1%	·	12.0%	·
CCCC(=O)NCCc1nc2ccccc2n1Cc1c(F)cccc1Cl	-14.6%	-11.0%	17.1%	-6.6%	·	7.6%	·
CCC(=O)OC1(C)C(=O)C2=COC(c3ccc(OC)cc3)=CC2=C(Br)C1=O (centres undefined)	44.7µM*	?	-13.5%	?	-24.1%[57.1 µM]	?	20.6µM*
Cc1cccc(N2CCN(C(=O)Cn3c(-c4cccs4)cc4ccccc43)CC2)c1C	-13.7%	30.9%	-10.5%	-12.4%	·	11.7%	·
CC(NC(=O)CCC(=O)Nc1ccccc1O)c1ccccc1 (centres undefined)	-19.0%	·	8.4%	-1.4%	0.0%	49.2%	·
CCN(CC)S(=O)(=O)c1cccc(C(=O)N/N=C/c2ccc(O)c(O)c2O)c1	?	-2.1%	?	?	25.1µM*	?	·	POLI cherry-pick=?
CN(C)c1ccc(/C=C/c2nc3ccccc3s2)c(Cl)c1	·	·	-20.3%	-5.2%	·	2.0%	·
COc1cc(/C=N/Nc2nncn2/N=C/c2ccc(O)c(OC)c2)ccc1O	-32.9%	2.2%	?	-8.4%	-10.0%	20µM*	?
COc1cc(Cl)c(CC(=O)NO)cc1OC	·	·	-3.0%	16.0%	·	23.7%	·
COc1ccc(NC(=O)c2cc3c(=O)n(C)c4ccccc4c3s2)cc1OC	?	?	1.0%	-16.6%	-5.1%[11.6 µM]	27.7%	·	POLI cherry-pick=29.9*
COc1cccc(/C=N/Nc2ncccc2[N+](=O)[O-])c1OC	-8.3%	-22.5%	1.4%	-9.5%	-4.7%	37.9%	16.3µM*
Cc1ccc(Cl)cc1NC(=O)Nc1cn(CC(C)C)c(=O)c2ccccc12	22.4µM*	7.4%	7.8%	-21.5%	·	?	3.5%

Bioassay records (PubChem BioAssay)
